Of roughly 7,900 targets only a part is listed; those with a hit were picked by preference. About 0.6% of all pairs of compound and target were hits.
Key:
Test in all cases: log2 fold change, soluble protein after heating vs DMSO (PISA); higher = thermal stabilisation; K562 cells, 10 uM, 30 min; active = over 0.2 and 3.5 SD of the protein, either way, in both replicates (recomputed)
[1] = compound: NC(=O)Nc1cc(-c2cccc(F)c2)sc1C(=O)N[C@H]1CCCNC1
Method in brief: (§1)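 Thermal stability values are relative to control samples and come from duplicates. They are expressed as log2 fold changes. For measurement, K562 cells (2×10^6 cells/mL) received 10 μM compound for 30 min, and aliquots were heated for 3 min over 48°C-58°C, pooled, and extracted at 4°C in PBS with 0.5% NP-40. Soluble protein, the supernatant after 21,000xg for 90 min, was quantified by TMTpro 16plex LC-MS/MS with equalised channel sums.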

[2] = compound: NC(=O)c1cnc(N[C@@H]2CCCC[C@@H]2N)nc1Nc1cccc(-n2nccn2)c1
Method in brief: as §1

[3] = compound: NC1(c2ccc(-c3nc4ccn5c(=O)[nH]nc5c4cc3-c3ccccc3)cc2)CCC1
Method in brief: as §1

[4] = compound: NCC(=O)Nc1ccc(-n2nc(C(F)(F)F)cc2-c2ccc3c(ccc4ccccc43)c2)cc1
Method in brief: as §1

entinostat = compound: Nc1ccccc1NC(=O)c1ccc(CNC(=O)OCc2cccnc2)cc1 [entinostat]
Method in brief: as §1

vorinostat = compound: O=C(CCCCCCC(=O)Nc1ccccc1)NO [vorinostat]
Method in brief: as §1

citarinostat = compound: O=C(CCCCCCNC(=O)c1cnc(N(c2ccccc2)c2ccccc2Cl)nc1)NO [citarinostat]
Method in brief: as §1

silmitasertib = compound: O=C(O)c1ccc2c(c1)nc(Nc1cccc(Cl)c1)c1ccncc12 [silmitasertib]
Method in brief: as §1

[5] = compound: O=C1NC(=O)C(c2cnc3ccccn23)=C1c1cn2c3c(cc(F)cc13)CN(C(=O)N1CCCCC1)CC2
Method in brief: as §1

[6] = compound: c1cc(OCCN2CCCCC2)cc(-c2n[nH]c3ccc(-c4nnc[nH]4)cc23)c1
Method in brief: as §1

entospletinib = compound: c1cn2cc(-c3ccc4cn[nH]c4c3)nc(Nc3ccc(N4CCOCC4)cc3)c2n1 [entospletinib]
Method in brief: as §1

Measured: log2 fold change

TELO2 (UniProt Q9Y4R8)
Sequence of UniProt Q9Y4R8 (Q9Y4R8 whole entry, looked up): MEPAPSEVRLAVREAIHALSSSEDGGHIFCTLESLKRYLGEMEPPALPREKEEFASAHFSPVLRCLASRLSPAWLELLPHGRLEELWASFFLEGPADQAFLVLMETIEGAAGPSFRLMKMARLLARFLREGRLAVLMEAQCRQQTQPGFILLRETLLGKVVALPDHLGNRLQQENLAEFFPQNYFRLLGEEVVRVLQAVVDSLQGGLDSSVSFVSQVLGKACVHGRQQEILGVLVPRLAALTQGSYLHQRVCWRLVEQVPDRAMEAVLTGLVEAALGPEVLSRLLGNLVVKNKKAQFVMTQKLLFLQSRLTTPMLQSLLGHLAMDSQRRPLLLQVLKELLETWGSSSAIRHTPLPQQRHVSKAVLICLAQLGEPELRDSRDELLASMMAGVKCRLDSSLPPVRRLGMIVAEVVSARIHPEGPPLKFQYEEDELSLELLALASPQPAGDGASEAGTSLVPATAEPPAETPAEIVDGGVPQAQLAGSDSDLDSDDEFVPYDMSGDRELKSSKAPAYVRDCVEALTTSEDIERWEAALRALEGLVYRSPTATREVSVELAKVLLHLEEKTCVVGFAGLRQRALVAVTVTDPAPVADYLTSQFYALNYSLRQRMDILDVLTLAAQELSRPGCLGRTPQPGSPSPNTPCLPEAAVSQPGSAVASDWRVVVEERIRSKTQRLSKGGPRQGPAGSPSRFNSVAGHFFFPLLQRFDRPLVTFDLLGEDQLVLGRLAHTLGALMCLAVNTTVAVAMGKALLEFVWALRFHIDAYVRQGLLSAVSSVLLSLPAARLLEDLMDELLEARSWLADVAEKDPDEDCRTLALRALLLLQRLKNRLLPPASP
inactive: [1] -0.039 | [2] -0.1 | [3] -0.207 | [4] 0.037 | entinostat 0.039 | vorinostat 0.137 | citarinostat 0.009 | silmitasertib 0.067 | [5] 0.117 | [6] -0.075 | entospletinib 0.044

ST6GAL1 (UniProt P15907)
Sequence of UniProt P15907 (P15907 whole entry, looked up): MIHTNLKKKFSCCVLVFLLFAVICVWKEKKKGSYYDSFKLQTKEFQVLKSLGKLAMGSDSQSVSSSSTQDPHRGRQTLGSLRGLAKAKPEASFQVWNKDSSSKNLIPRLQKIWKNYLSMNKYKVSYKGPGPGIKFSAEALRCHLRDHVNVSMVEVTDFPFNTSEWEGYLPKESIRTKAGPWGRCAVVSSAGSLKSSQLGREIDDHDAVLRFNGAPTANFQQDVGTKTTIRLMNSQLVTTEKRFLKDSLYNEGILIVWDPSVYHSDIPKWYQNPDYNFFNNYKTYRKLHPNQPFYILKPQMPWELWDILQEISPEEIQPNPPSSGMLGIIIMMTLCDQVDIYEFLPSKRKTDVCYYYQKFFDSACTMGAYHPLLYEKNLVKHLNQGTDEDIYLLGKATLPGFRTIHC
inactive: [1] -0.101 | [2] 0.089 | [3] -0.079 | [4] -0.004 | entinostat -0.106 | vorinostat -0.045 | citarinostat 0.025 | silmitasertib 0.024 | [5] 0.017 | [6] -0.064 | entospletinib 0.098

TK1 (UniProt P04183)
inactive: [1] 0.021 | [2] 0.018 | [3] 0.02 | [4] 0.031 | entinostat -0.068 | vorinostat -0.007 | citarinostat 0.016 | silmitasertib 0.013 | [5] -0.025 | [6] -0.027 | entospletinib -0.012

TECR (UniProt Q9NZ01)
Sequence of UniProt Q9NZ01 (Q9NZ01 whole entry, looked up): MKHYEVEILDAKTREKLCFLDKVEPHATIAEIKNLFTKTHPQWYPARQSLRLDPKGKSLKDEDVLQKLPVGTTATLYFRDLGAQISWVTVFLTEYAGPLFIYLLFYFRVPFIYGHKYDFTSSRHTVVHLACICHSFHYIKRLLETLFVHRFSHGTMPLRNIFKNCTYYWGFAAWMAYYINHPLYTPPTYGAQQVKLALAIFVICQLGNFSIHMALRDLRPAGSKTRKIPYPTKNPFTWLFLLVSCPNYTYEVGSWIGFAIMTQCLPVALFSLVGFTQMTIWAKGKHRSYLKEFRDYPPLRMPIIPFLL
inactive: [1] 0 | [2] -0.071 | [3] -0.087 | [4] -0.048 | entinostat 0.042 | vorinostat 0.064 | citarinostat 0.07 | silmitasertib 0.025 | [5] -0.07 | [6] -0.056 | entospletinib -0.018

STX7 (UniProt O15400)
Sequence of UniProt O15400 (O15400 whole entry, looked up): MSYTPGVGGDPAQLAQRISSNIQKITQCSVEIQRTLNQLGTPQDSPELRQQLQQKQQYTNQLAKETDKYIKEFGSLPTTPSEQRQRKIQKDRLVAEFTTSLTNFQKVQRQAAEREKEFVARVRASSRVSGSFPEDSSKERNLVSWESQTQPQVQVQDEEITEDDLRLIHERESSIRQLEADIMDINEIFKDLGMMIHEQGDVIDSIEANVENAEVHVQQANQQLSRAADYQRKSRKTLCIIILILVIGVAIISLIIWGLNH
inactive: [1] 0.036 | [2] -0.02 | [3] -0.072 | [4] 0.011 | entinostat -0.028 | vorinostat -0.093 | citarinostat -0.002 | silmitasertib 0.017 | [5] -0.006 | [6] 0.079 | entospletinib 0.02

SPR (UniProt P35270)
active: [3] 0.491
inactive: [1] 0.006 | [2] 0.13 | [4] -0.002 | entinostat -0.049 | vorinostat -0.154 | citarinostat -0.041 | silmitasertib 0.004 | [5] 0.176 | [6] 0.066 | entospletinib 0.057

TBK1 (UniProt Q9UHD2)
inactive: [1] 0.196 | [2] 0 | [3] -0.086 | [4] -0.118 | entinostat 0.055 | vorinostat -0.025 | citarinostat 0.064 | silmitasertib 0.057 | [5] -0.014 | [6] -0.029 | entospletinib 0.108

SRSF6 (UniProt Q13247)
Sequence of UniProt Q13247 (Q13247 whole entry, looked up): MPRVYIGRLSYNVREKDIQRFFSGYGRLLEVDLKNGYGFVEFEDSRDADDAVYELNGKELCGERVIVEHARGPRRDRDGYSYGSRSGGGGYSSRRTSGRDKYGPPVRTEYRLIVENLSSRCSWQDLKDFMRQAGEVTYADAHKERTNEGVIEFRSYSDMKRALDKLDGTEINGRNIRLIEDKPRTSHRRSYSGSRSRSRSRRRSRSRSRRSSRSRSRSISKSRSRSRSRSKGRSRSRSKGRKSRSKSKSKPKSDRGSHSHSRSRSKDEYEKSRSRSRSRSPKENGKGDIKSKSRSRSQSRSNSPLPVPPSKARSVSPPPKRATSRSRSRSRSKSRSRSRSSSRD
inactive: [1] -0.06 | [2] 0.038 | [3] 0.191 | [4] 0.032 | entinostat -0.082 | vorinostat 0.084 | citarinostat -0.068 | silmitasertib -0.254 | [5] 0.108 | [6] -0.299 | entospletinib 0.29

SUPT5H (UniProt O00267)
inactive: [1] -0.031 | [2] -0.049 | [3] -0.129 | [4] -0.095 | entinostat 0.029 | vorinostat 0.043 | citarinostat 0.074 | silmitasertib 0.038 | [5] -0.115 | [6] -0.028 | entospletinib 0.031

SLC38A9 (UniProt Q8NBW4)
Sequence of UniProt Q8NBW4 (Q8NBW4 whole entry, looked up): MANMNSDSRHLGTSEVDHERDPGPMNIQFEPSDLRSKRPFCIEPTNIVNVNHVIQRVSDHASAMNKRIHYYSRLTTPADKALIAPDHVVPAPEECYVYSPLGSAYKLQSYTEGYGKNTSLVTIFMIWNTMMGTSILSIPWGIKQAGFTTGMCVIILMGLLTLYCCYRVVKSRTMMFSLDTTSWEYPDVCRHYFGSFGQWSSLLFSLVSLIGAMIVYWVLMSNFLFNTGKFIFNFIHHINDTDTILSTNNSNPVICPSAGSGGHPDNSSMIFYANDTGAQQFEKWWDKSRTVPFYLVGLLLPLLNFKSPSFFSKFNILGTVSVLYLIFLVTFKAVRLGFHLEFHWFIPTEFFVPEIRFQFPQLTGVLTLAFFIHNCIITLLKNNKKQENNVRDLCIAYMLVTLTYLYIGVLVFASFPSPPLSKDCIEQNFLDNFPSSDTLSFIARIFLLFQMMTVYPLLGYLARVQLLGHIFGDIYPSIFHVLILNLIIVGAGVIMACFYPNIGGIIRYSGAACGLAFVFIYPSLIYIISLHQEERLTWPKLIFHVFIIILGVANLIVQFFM
inactive: [1] -0.129 | [2] 0.009 | [3] -0.113 | [4] -0.025 | entinostat 0.034 | vorinostat 0.007 | citarinostat 0.004 | silmitasertib 0.035 | [5] -0.044 | [6] -0.043 | entospletinib 0.019

STK4 (UniProt Q13043)
active: [1] 0.248
inactive: [2] -0.031 | [3] -0.1 | [4] 0.006 | entinostat -0.041 | vorinostat 0.011 | citarinostat 0.064 | silmitasertib -0.015 | [5] -0.031 | [6] -0.122 | entospletinib -0.024

SULT1A1 (UniProt P50225)
inactive: [1] -0.049 | [2] 0.039 | [3] -0.179 | [4] 0.123 | entinostat 0.133 | vorinostat 0.063 | citarinostat 0.056 | silmitasertib -0.038 | [5] -0.095 | [6] 0.032 | entospletinib -0.057

SNX3 (UniProt O60493)
Sequence of UniProt O60493 (O60493 whole entry, looked up): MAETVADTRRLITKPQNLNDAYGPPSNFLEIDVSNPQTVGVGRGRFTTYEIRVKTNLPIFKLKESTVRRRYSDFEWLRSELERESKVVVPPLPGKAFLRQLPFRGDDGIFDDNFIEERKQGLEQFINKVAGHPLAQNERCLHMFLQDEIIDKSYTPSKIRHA
inactive: [1] -0.014 | [2] -0.241 | [3] -0.19 | [4] -0.001 | entinostat 0.025 | vorinostat 0.105 | citarinostat 0.048 | silmitasertib 0.132 | [5] -0.037 | [6] -0.116 | entospletinib 0.084

SLC25A36 (UniProt Q96CQ1)
inactive: [1] 0.131 | [2] 0.035 | [3] 0.015 | [4] -0.123 | entinostat 0.036 | vorinostat 0.003 | citarinostat 0.063 | silmitasertib 0.106 | [5] 0.027 | [6] 0.028 | entospletinib 0.022

TARS2 (UniProt Q9BW92)
Sequence of UniProt Q9BW92 (Q9BW92 whole entry, looked up): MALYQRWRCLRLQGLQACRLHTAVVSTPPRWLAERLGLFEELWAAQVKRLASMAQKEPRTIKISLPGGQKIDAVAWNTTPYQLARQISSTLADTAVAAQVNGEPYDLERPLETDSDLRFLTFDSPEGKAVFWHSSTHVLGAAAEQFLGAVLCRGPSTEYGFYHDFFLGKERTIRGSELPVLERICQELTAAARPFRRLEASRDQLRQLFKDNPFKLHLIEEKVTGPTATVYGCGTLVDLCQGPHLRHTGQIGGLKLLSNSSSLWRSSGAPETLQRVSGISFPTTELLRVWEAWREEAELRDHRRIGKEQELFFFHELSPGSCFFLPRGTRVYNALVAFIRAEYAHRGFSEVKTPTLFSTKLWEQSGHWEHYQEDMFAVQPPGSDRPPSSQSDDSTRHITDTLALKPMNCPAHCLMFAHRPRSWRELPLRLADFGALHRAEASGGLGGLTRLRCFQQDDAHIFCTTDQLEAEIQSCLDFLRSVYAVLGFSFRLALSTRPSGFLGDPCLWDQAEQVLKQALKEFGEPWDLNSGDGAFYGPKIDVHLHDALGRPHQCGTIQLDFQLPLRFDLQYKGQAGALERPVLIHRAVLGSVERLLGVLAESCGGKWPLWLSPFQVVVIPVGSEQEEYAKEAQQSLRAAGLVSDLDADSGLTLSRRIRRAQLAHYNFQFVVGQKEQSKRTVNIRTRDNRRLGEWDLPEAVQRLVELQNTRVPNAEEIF
active: [3] -0.27
inactive: [1] 0.008 | [2] -0.018 | [4] -0.031 | entinostat 0.011 | vorinostat -0.051 | citarinostat 0.038 | silmitasertib -0.005 | [5] -0.057 | [6] -0.008 | entospletinib -0.072

SPAST (UniProt Q9UBP0)
Sequence of UniProt Q9UBP0 (Q9UBP0 whole entry, looked up): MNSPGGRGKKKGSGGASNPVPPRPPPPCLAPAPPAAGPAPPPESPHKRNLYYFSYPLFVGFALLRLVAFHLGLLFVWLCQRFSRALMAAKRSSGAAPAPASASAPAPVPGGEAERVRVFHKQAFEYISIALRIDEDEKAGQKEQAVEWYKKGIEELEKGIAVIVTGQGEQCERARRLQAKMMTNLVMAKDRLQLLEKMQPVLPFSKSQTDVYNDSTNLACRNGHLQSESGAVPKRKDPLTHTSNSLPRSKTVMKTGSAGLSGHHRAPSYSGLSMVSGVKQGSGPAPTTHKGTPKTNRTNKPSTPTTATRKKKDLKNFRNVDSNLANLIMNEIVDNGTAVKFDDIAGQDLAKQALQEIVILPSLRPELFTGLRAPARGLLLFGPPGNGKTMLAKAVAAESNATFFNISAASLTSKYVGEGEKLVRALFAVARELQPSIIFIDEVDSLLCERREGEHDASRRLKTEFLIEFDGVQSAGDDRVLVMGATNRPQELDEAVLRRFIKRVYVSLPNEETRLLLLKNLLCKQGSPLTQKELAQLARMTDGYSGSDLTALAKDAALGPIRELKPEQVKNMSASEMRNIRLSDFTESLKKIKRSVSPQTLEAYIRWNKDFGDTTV
inactive: [1] 0.027 | [2] -0.003 | [3] -0.12 | [4] -0.109 | entinostat 0.075 | vorinostat 0.033 | citarinostat 0.058 | silmitasertib 0.028 | [5] -0.035 | [6] -0.029 | entospletinib 0

SRI (UniProt P30626)
Sequence of UniProt P30626 (P30626 whole entry, looked up): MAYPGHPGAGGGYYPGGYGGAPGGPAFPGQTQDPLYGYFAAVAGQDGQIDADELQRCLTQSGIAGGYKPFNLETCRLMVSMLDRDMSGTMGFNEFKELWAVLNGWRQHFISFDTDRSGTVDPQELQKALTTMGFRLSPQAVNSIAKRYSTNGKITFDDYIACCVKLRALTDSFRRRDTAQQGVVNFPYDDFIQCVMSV
inactive: [1] -0.014 | [2] 0.081 | [3] -0.04 | [4] 0 | entinostat 0.058 | vorinostat -0.044 | citarinostat 0.027 | silmitasertib -0.004 | [5] -0.045 | [6] -0.038 | entospletinib 0.019

SNUPN (UniProt O95149)
inactive: [1] -0.031 | [2] -0.06 | [3] -0.095 | [4] -0.063 | entinostat 0.06 | vorinostat 0.027 | citarinostat -0.082 | silmitasertib 0.027 | [5] -0.077 | [6] 0.071 | entospletinib 0.064

SRSF2 (UniProt Q01130)
inactive: [1] -0.056 | [2] 0.04 | [3] 0.139 | [4] -0.006 | entinostat -0.067 | vorinostat -0.057 | citarinostat -0.04 | silmitasertib -0.062 | [5] 0.059 | [6] -0.081 | entospletinib 0.071

SUMO1 (UniProt P63165)
Sequence of UniProt P63165 (P63165 whole entry, looked up): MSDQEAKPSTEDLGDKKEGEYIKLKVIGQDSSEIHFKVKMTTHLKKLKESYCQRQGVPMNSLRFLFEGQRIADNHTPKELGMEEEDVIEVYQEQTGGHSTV
inactive: [1] -0.006 | [2] -0.116 | [3] 0.071 | [4] -0.074 | entinostat -0.01 | vorinostat -0.086 | citarinostat -0.063 | silmitasertib -0.012 | [5] 0.045 | [6] -0.087 | entospletinib 0.038

TEX264 (UniProt Q9Y6I9)
Sequence of UniProt Q9Y6I9 (Q9Y6I9 whole entry, looked up): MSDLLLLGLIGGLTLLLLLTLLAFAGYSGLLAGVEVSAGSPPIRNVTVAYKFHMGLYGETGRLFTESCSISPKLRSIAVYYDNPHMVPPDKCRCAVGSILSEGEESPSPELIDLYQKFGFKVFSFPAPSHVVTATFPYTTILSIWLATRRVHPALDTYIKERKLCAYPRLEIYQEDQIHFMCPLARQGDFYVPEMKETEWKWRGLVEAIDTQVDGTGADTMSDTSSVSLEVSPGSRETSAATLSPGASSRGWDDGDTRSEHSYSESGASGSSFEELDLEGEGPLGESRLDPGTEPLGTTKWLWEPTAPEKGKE
inactive: [2] -0.001 | [3] 0.215 | [4] -0.033 | entinostat 0.006 | vorinostat -0.012 | citarinostat -0.054 | silmitasertib 0.02 | [5] -0.093 | [6] 0.515
active: [1] 0.548 | entospletinib 0.601

SMARCA5 (UniProt O60264)
inactive: [1] -0.084 | [2] -0.121 | [3] -0.095 | [4] -0.01 | entinostat 0.097 | vorinostat 0.204 | citarinostat -0.094 | silmitasertib 0.028 | [5] -0.034 | [6] 0.03 | entospletinib 0.099

TIMM13 (UniProt Q9Y5L4)
Sequence of UniProt Q9Y5L4 (Q9Y5L4 whole entry, looked up): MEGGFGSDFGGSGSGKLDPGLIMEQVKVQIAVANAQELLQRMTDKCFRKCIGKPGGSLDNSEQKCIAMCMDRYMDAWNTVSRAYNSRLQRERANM
inactive: [1] 0.114 | [2] 0.031 | [3] -0.027 | [4] 0.012 | entinostat 0.01 | vorinostat 0.031 | citarinostat 0.117 | silmitasertib -0.016 | [5] 0.152 | [6] 0.107 | entospletinib -0.086

TIMM21 (UniProt Q9BVV7)
inactive: [1] -0.041 | [2] -0.055 | [3] -0.087 | [4] -0.047 | entinostat -0.015 | vorinostat 0.04 | citarinostat 0.052 | silmitasertib 0.024 | [5] -0.016 | [6] -0.016 | entospletinib 0.017

SRXN1 (UniProt Q9BYN0)
inactive: [1] -0.013 | [2] -0.364 | [3] -0.024 | [4] -0.021 | entinostat -0.053 | vorinostat -0.24 | citarinostat -0.039 | silmitasertib -0.059 | [5] -0.111 | [6] 0.09 | entospletinib -0.079

SNX6 (UniProt Q9UNH7)
active: [2] -0.376 | [3] -0.403
inactive: [1] -0.027 | [4] 0.007 | entinostat 0.075 | vorinostat 0.15 | citarinostat 0.064 | silmitasertib -0.142 | [5] -0.003 | [6] -0.087 | entospletinib -0.019

SLC25A4 (UniProt P12235)
inactive: [1] -0.012 | [2] -0.035 | [3] -0.056 | [4] -0.006 | entinostat -0.019 | vorinostat -0.12 | citarinostat -0.021 | silmitasertib 0.009 | [5] -0.025 | [6] -0.002 | entospletinib -0.009
